Results on 5 molecules are retold here after PubChem BioAssay.

Inconclusive results are not listed. The source made the active and inactive calls.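 The calls were made as follows, unless noted: active = GFP signal, as percent of the solvent control, above the screen mean plus 3 SD, about 149; inconclusive = no reading because the compound's own fluorescence upset strain identification; inactive = the rest.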

A short description of experiment [1]: rapamycin-like changes in RPL19A-GFP expression – cell-based, S. cerevisiae, multiplex flow cytometry, primary screen (AID 1862; in the data active = percent of DMSO control GFP below about 86%;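 also: lower values mimic rapamycin by blocking the RPL19A rise seen in DMSO cells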). The conditions noted are these: S. cerevisiae RPL19A-GFP strain, flow cytometry fluorescence, 3 h; at 10 µM; stronger effect = lower value. (In flow cytometry, cells or beads pass a laser one at a time.)
Experiment [2] is described as follows: TOR pathway GLN3 branch reporter MEP2-GFP changes – S. cerevisiae, multiplex flow cytometry, primary screen (AID 1867;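 active = GFP response, as percent of the DMSO control, above the screen-wide mean plus 3 SD, about 139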;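 also: median GFP channel fluorescence of barcode-gated MEP2-GFP cells measured by flow cytometry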). The note with it: S. cerevisiae MEP2-GFP strain, 3 h, at 10 µM, stronger effect = higher value, 100% means same as DMSO wells.
Experiment [3] in a line: TOR pathway RTG branch CIT2 reporter changes – S. cerevisiae, GFP fusion, multiplex flow cytometry, primary screen (AID 1870;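 active = percent response above a set limit, the screen-wide mean plus 3 SD, cut at about 130% in these data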;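 also: barcoded CIT2-GFP strain pooled with four other GFP strains with rapamycin as positive control; median GFP fluorescence per well over plate mean of DMSO wells so 100% = DMSO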). The note with it: S. cerevisiae CIT2-GFP expression, 3 h, at 10 µM, stronger effect = higher value.
A short description of experiment [4]: TOR pathway LAP4-GFP level changes – S. cerevisiae, multiplex flow cytometry, primary screen (AID 1873). The conditions noted are these: S. cerevisiae LAP4-GFP expression, 3 h, at 10 µM, stronger effect = higher value.
The nature of experiment [5]: reduced mouse 2C T cell binding to pMHC/ICAM-1 vesicles – MLPCN validation set, flow cytometry, LFA-1/ICAM-1 modulator project, pilot screen (AID 2523;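 active = response below a set limit, under 55% cells CD8-positive and vesicle-bound, and CD8 cells' 90th-percentile brightness under 279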;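 as to vesicle binding response: mean PE anti-B7-1 fluorescence of CD8+ cells relative to row control; 100% = QL9-loaded vesicles with DMSO vehicle in the same plate row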). The note with it: 2C mouse CD8+ T cells, at 7 µM, stronger effect = lower value; double positive events: measured here: CD8+/vesicle+ event percentage.
Experiment [6] concerns the target Integrin beta-1 (Homo sapiens) + Integrin alpha-4 (Homo sapiens) (UniProt P13612+P05556). The experiment can be described thus: alpha4beta1 integrin LIBS antibody binding reduction – U937 cells, HUTS-21 mAb, flow cytometry, validation set, VLA-4 allosteric modulator project, pilot screen (AID 2674;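 active = inhibition above 50%, about 3 SD of the validation set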;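 also: antibody binding induced by the VLA-4 ligand LDV present at three times its Kd; 0% = LDV ligand with antibody and no compound and 100% = antibody without LDV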). The conditions noted are these: HUTS-21 LIBS mAb binding, at 6.7 µM, stronger effect = higher value, binding induced by LDV ligand.

Experiment [7] in a line: calorie-restriction mimetic ROS inhibitors, yeast – validation compound set, pilot screen (AID 2706;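 active = superoxide response below 65% of plate, a cut near 3 SD across the whole screen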;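 also: yeast exposed to compound for one week at 30 degrees C before staining; 100% = mean of all compound wells on the same plate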). The note with it: S. cerevisiae aging, superoxide DHE fluorescence; at 10 µM, stronger effect = lower value.
Experiment [8] concerns the target Beta-adrenergic receptor kinase 1 (Homo sapiens) (UniProt P25098). Briefly: GRK2 binders displacing RNA aptamer, biochemical, validation, human GRK2, bead flow cytometry (AID 488806;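 active = aptamer binding inhibition above 30%, about 3 SD of noise from non-fluorescent compounds; inactive = inhibition at or below 30%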). The note with it: bead-bound GRK2, FAM-aptamer displacement, at 10 µM, stronger effect = higher value.
For experiment [9], the target named is Beta-2 adrenergic receptor (Homo sapiens) (UniProt P07550). The experiment can be described thus: agonist-induced loss of surface beta2AR – cell-based, FAP fluorogen, flow cytometry, validation set, pilot screen (AID 504459;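 active = percent response above 42, roughly 3 SD of non-fluorescent test compounds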;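 also: agonist-driven loss of surface beta2AR via internalization measured by FAP dye flow cytometry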). The conditions noted are these: Am2.2-beta2AR cells, at 10 µM, stronger effect = higher value.
Experiment [10] addresses AP-2 complex subunit beta (Homo sapiens) (UniProt P63010). Briefly: beta-arrestin/AP2 interaction blockers – biochemical, validation set, GST-AP2 beads, flow cytometry, pilot screen (AID 504541;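 active = inhibition above 54%, about 3 SD of non-fluorescent compounds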;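 also: AP2 carries R879A mutation and is captured from E. coli lysate; bead-bound FITC arrestin peptide fluorescence measuring arrestin peptide binding to AP2; 0% = DMSO wells and 100% = excess unlabeled arrestin peptide control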). The note with it: FITC arrestin peptide, at 10 µM, stronger effect = higher value, AP2 beta2 appendage fragment, R879A mutant.
The nature of experiment [11]: cytosolic pH regulators acting via V-ATPase – S. cerevisiae, pHLuorin, HTS validation (AID 504600; in the data active = response above about 15%;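 also: plate controls were DMSO for no effect and reference compound for full effect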). The note with it: V-ATPase proton transport, at 10 µM, stronger effect = higher value.
Experiment [12] concerns anti-desmoglein-3 scFv antibody binding to human DSG3. The experiment can be described thus: blockers of pathogenic pemphigus antibody–desmoglein-3 binding – biochemical, validation compound set, bead-based, flow cytometry, pilot screen (AID 588368;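 active = binding below the plate cutoff, the plate median minus 3 SD, with a reading above zero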;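 also: signal is the median channel fluorescence of bead-bound GFP antibody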). The conditions noted are these: Protein G beads, DSG3-Fc, scFv-GFP binding, at 10 µM, stronger effect = lower value.
Experiment [13] in a line: Nile Red efflux blockade in pump-expressing yeast – validation compound set, multiplex, phenotypic, pilot screen (AID 588506;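 active = efflux inhibition above 0.42, the validation set average plus 4 SD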;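 also: Nile Red retained in cells so higher fluorescence means more efflux inhibition; 0 = negative control wells and 1 = enniatin B 25 µM full block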). The note with it: S. cerevisiae pump-expressing triplex, Nile Red efflux flow cytometry; at 10 µM; stronger effect = higher value; the pumps come from Candida albicans.
In experiment [14] the target is ATP-binding cassette sub-family B member 6 (Homo sapiens) (UniProt Q9NP58). The experiment can be described thus: blockers of ABCB6-driven porphyrin uptake – K562-ABCB6 cells, flow cytometry, validation set, pilot screen (AID 588550;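 active = inhibition above the screen-wide mean plus 3 SD, about 51%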;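 also: 0% = DMSO wells and 100% = benzethonium chloride 70 µM positive control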). The conditions noted are these: K562-ABCB6 porphyrin accumulation, 1 h, at 10 µM, stronger effect = higher value.
Experiment [15] can be described thus: AML differentiation inducers, ER-HoxA9 marrow cells – cell-based, GFP/MAC1 double positive, flow cytometry, validation set, primary screen (AID 588685;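 active = differentiation response of at least 50%, scaled between solvent and reference control, from cells with both markers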;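 also: compound exposure lasts four days before antibody staining and flow analysis; 0% = DMSO wells and 100% = 5 µM fulvestrant positive control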). The conditions noted are these: stronger effect = higher value, normalized: vehicle 0, fulvestrant 100.
Experiment [16] is described as follows: yeast AGP1-GFP level changes, GLN3 branch – cell-based, multiplex flow cytometry, S. cerevisiae, primary screen (AID 1887;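 active = GFP signal above the screen-wide mean plus 3 SD, that is over about 124.5% of the solvent control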;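 also: AGP1-GFP fusion strain of S. cerevisiae within a five-strain barcoded multiplex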). The note with it: 3 h, at 10 µM, stronger effect = higher value.

Chain of Beta-2 adrenergic receptor (Homo sapiens) (P07550 whole entry, looked up): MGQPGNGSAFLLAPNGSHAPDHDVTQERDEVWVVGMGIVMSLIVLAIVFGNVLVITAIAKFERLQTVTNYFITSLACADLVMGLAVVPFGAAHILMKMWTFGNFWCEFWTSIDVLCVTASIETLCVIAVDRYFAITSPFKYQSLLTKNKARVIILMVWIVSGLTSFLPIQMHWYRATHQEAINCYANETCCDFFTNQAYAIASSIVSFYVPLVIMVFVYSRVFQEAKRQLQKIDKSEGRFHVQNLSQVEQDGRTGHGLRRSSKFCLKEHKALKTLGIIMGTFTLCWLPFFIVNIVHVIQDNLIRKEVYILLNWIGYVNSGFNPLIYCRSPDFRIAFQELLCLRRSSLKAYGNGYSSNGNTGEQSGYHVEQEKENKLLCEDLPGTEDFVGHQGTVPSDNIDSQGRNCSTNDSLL
Chain of AP-2 complex subunit beta (Homo sapiens) (P63010 whole entry, looked up, the tested form may be a part, one chain of several): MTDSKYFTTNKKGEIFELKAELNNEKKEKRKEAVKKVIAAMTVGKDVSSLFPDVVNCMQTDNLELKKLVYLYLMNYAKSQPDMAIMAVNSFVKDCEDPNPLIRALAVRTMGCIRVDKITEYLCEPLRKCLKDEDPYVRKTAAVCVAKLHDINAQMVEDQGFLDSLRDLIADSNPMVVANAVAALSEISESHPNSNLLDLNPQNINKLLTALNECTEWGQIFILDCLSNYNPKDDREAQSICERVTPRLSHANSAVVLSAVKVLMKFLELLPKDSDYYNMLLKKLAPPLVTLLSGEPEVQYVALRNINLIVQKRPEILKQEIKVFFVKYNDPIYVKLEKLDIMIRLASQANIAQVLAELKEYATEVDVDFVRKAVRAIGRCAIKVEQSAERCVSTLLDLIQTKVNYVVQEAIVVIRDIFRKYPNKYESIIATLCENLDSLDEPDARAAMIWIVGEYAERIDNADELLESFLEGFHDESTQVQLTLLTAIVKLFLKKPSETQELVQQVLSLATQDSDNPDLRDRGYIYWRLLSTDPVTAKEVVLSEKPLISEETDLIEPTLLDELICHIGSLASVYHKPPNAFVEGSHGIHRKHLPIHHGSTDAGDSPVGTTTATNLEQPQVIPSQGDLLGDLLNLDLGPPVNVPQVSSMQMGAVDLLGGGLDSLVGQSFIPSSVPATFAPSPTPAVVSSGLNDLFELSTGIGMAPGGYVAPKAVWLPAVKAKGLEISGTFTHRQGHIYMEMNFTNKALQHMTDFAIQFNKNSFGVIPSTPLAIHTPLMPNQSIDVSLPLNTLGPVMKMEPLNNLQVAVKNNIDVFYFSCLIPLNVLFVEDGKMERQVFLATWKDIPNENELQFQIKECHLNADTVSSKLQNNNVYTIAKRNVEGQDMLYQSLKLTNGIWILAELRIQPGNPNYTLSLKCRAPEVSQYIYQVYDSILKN
Chain of Beta-adrenergic receptor kinase 1 (Homo sapiens) (P25098 whole entry, looked up): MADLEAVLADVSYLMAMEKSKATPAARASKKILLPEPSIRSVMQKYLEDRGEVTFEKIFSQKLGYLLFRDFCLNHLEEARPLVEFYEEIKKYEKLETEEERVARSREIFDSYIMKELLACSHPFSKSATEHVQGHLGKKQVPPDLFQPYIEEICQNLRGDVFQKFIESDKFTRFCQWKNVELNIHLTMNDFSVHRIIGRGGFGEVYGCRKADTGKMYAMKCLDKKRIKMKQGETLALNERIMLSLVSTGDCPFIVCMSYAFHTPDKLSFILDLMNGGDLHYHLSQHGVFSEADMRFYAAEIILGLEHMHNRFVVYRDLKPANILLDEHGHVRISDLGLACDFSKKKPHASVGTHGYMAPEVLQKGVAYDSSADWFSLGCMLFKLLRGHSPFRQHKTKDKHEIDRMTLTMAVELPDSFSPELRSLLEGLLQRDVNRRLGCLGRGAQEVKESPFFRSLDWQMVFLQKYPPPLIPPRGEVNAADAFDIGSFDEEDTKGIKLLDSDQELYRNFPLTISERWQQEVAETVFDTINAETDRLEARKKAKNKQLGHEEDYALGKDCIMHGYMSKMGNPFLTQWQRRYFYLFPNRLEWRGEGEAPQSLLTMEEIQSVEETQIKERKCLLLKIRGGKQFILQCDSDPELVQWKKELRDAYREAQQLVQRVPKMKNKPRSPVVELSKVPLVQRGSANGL
Chain of ATP-binding cassette sub-family B member 6 (Homo sapiens) (Q9NP58 whole entry, looked up): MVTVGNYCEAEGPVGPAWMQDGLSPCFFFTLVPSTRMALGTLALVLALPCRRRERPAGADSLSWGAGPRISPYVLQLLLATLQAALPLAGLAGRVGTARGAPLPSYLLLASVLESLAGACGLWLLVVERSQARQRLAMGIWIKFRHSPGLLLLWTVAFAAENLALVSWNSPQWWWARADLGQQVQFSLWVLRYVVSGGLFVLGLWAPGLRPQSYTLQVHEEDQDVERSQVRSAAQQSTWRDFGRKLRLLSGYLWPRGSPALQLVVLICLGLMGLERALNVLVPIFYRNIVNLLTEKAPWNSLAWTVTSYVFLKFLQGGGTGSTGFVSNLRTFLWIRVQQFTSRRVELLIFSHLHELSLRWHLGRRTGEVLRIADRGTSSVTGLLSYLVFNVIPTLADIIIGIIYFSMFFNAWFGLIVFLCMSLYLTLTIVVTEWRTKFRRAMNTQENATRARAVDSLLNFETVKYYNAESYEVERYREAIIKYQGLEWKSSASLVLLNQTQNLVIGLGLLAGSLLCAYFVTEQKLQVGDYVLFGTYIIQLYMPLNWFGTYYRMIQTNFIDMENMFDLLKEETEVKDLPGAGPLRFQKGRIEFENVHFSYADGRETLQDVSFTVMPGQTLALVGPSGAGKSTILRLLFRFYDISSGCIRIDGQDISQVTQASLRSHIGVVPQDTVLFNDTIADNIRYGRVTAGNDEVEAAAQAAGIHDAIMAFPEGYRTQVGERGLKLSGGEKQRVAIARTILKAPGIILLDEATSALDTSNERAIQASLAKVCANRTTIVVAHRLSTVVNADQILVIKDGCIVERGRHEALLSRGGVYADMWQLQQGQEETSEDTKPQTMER
Chain of Integrin beta-1 (Homo sapiens) + Integrin alpha-4 (Homo sapiens) (P05556 whole entry, looked up): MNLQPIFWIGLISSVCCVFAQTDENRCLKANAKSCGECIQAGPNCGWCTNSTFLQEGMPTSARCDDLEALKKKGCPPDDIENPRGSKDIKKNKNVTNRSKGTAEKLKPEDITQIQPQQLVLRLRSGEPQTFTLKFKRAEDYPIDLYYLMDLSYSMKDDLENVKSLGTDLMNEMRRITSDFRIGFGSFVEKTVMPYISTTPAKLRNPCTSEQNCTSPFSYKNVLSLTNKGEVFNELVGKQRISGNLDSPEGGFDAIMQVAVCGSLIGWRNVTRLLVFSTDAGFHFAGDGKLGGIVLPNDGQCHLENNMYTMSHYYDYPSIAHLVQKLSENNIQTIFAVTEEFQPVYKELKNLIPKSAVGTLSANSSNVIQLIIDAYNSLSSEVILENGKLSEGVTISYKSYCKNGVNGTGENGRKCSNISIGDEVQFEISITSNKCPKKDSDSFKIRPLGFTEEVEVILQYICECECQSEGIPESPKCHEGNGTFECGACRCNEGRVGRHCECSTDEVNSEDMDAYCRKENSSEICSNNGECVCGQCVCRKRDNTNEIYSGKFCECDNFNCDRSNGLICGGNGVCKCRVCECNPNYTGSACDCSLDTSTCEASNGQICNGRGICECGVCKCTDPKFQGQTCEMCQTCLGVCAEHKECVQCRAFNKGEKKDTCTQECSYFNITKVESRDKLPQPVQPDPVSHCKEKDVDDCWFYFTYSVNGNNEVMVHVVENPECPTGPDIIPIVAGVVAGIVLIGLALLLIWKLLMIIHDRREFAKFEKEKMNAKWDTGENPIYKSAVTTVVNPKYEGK
Chain of Integrin beta-1 (Homo sapiens) + Integrin alpha-4 (Homo sapiens) (P13612 whole entry, looked up): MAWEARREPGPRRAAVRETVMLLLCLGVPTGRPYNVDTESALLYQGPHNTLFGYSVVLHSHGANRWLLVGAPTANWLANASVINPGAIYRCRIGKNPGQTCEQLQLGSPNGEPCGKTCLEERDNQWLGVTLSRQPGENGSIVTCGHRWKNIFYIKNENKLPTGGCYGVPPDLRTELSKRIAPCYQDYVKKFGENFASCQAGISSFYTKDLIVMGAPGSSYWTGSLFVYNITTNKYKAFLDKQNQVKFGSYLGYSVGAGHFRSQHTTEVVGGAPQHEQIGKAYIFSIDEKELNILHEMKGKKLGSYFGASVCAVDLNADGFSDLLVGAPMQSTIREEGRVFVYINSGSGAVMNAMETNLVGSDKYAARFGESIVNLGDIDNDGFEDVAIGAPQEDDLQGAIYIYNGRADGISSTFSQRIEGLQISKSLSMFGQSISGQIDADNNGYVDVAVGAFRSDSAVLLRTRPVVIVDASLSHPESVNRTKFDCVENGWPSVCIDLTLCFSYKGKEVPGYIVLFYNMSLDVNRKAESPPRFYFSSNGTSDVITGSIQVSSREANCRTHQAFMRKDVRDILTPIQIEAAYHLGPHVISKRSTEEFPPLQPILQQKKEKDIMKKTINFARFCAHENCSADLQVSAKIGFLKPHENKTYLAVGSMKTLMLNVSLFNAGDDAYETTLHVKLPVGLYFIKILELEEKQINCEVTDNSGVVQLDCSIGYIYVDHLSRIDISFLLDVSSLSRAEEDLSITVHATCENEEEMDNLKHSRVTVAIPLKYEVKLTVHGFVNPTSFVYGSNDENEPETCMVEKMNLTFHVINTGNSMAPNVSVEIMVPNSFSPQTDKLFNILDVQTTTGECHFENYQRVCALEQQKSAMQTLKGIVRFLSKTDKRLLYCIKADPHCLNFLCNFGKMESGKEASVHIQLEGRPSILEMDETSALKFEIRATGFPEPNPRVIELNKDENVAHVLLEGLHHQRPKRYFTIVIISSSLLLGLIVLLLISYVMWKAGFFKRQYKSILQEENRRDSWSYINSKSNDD

Broadly, the inhibition is the relative decrease from the control value, in per cent. `O=c1c2ccccc2nnn1Cc1cccc2ccccc12`: in experiment [1], the percent of DMSO control GFP is 89.1% (inactive). The results for the GFP response vs DMSO in [2] and in experiment [4] were 105% (inactive) and 78.7% (inactive), respectively. Moreover, in [3], the percent response of DMSO control is 103% (inactive). In addition, the double positive events in [5] was determined as 61%. Moreover, the vesicle binding response in experiment [5] is 217% (inactive). Moreover, the inhibition in experiment [6] was -13.9% (inactive); in experiment [10] it was -7.09% (inactive); in [14] it was 13% (inactive). In [7], the superoxide response (% of plate) is 103% (inactive). In addition, the aptamer binding inhibition in experiment [8] is 1% (inactive). Moreover, the results for the response in experiment [9] and in experiment [11] were -3.06% (inactive) and 3.28% (inactive), respectively. Moreover, the binding (% of control) in experiment [12] was 99% (inactive). For the same molecule, the efflux inhibition (fraction of control) in [13] was -0.2 (inactive). Also, the differentiation response in experiment [15] is -0.82% (inactive).
Regarding `Nc1cccc(C(=O)O)c1`, the percent of DMSO control GFP in experiment [1] was 95.5% (inactive). In addition, the GFP response vs DMSO is 116% (inactive) in [2] and 79.2% (inactive) in [4]. In experiment [3], the percent response of DMSO control was 122% (inactive). The double positive events in experiment [5] is 63.4%. Besides, in [5], the vesicle binding response is 214% (inactive). For the same molecule, the inhibition in experiment [6] is 10.3% (inactive); in experiment [10], -0.66% (inactive); in experiment [14], 6% (inactive). Also, the superoxide response (% of plate) in experiment [7] is 102% (inactive). Also, the aptamer binding inhibition in experiment [8] is 4% (inactive). In addition, the results for the response in experiment [9] and in [11] were -6.68% (inactive) and 3.11% (inactive), respectively. Moreover, in experiment [12], the binding (% of control) was 102% (inactive). Besides, the efflux inhibition (fraction of control) in [13] was 0.05 (inactive). In [15], the differentiation response is -0.82% (inactive).
Consider `N=C(N)c1ccc(OCCCCCOc2ccc(C(=N)N)cc2)cc1`, for which the percent of DMSO control GFP in experiment [1] is 107% (inactive). Also, the figures for the GFP response vs DMSO in experiment [2] and in [4] were 105% (inactive) and 110% (inactive), respectively. Also, the percent response of DMSO control in experiment [3] is 96.5% (inactive). In addition, in experiment [16], the GFP response, % of DMSO was 99.6% (inactive). In experiment [5], this molecule had a double positive events of 53.8%. In addition, the results for the inhibition in [6], in experiment [10] and in [14] were -7.79% (inactive), -15.3% (inactive) and 9% (inactive), respectively. Moreover, in experiment [7], the superoxide response (% of plate) was 98% (inactive). For the same molecule, the aptamer binding inhibition in experiment [8] is -23% (inactive). In addition, the values for the response in experiment [9] and in experiment [11] were 20.7% (inactive) and -1.89% (inactive), respectively. In experiment [12], the binding (% of control) is 112% (inactive). The efflux inhibition (fraction of control) in experiment [13] was 0.285 (inactive). Besides, the differentiation response in experiment [15] was 8.59% (inactive).
As for `Cc1ccccc1OCC(O)CN1CCN(C)CC1` (stereo not given), the percent of DMSO control GFP in [1] was 97.9% (inactive). Besides, the figures for the GFP response vs DMSO in experiment [2] and in experiment [4] were 115% (inactive) and 75.9% (inactive), respectively. Besides, the percent response of DMSO control in [3] was 112% (inactive). The molecule further displayed a double positive events in [5] of 62.9%. Besides, the vesicle binding response in [5] was 193% (inactive). Besides, the inhibition was 4.52% (inactive) in [6], 5.62% (inactive) in [10] and 7% (inactive) in experiment [14]. For the same molecule, the superoxide response (% of plate) in experiment [7] is 107% (inactive). Besides, in experiment [8], the aptamer binding inhibition is 3% (inactive). Also, the response is -6.23% (inactive) in experiment [9] and -0.77% (inactive) in [11]. Moreover, the binding (% of control) in [12] is 103% (inactive). The efflux inhibition (fraction of control) in experiment [13] was 0.27 (inactive). In addition, in experiment [15], the differentiation response is -2.46% (inactive).
For the molecule `NS(=O)(=O)c1cc2c(cc1Cl)NC(CSCc1ccccc1)=NS2(=O)=O`, the percent of DMSO control GFP in experiment [1] is 97% (inactive). For the same molecule, the GFP response vs DMSO in [2] is 119% (inactive); in experiment [4] it was 84.2% (inactive). The percent response of DMSO control in experiment [3] was 118% (inactive). For the same molecule, the double positive events in experiment [5] was found to be 40.1%. For the same molecule, the vesicle binding response in experiment [5] is 27.2% (active). For the same molecule, the inhibition was -6.15% (inactive) in [6], -7.6% (inactive) in experiment [10] and 3% (inactive) in experiment [14]. Besides, the superoxide response (% of plate) in experiment [7] is 95.7% (inactive). For the same molecule, in experiment [8], the aptamer binding inhibition was 2% (inactive). For the same molecule, the response in experiment [9] is 5.55% (inactive); in experiment [11], 0.08% (inactive). For the same molecule, the binding (% of control) in experiment [12] was 103% (inactive). Besides, in [13], the efflux inhibition (fraction of control) is -0.24 (inactive). The differentiation response in experiment [15] was 13.9% (inactive).
